High-throughput results from PubChem BioAssay.
PRMT1 FP inh: PRMT1 methyltransferase inhibitors, primary screen, biochemical, fluorescence polarization | hit rate 1.3% among 370,000 | Protein arginine N-methyltransferase 1 (Homo sapiens), Q99873 | AID 652257, 2013 | recombinant PRMT1, activity-based probe fluorescence polarization | inhibition, % at 2.79 µM;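 active means inhibition above about 21% made by adding two undisclosed values, limit read from the data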
Target sequence (Q99873 whole entry, looked up): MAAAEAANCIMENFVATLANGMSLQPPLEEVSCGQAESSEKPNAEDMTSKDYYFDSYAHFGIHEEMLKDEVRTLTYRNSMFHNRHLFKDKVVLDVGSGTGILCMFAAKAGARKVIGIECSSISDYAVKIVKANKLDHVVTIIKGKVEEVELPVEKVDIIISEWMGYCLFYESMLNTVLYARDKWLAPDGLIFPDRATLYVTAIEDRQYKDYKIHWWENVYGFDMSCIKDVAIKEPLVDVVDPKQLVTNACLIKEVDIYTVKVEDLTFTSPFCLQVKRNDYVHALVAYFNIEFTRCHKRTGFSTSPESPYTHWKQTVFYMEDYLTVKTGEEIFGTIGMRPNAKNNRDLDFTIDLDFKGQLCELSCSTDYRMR
LEDGF integ inh: blockers of LEDGF/p75-dependent integrase strand transfer – biochemical, TR-FRET, high throughput, primary screen. hit rate 0.64% among 370,000. AID 743269, 2014. TR-FRET IN-LEDGF/p75 DNA integration, Eu/Cy5. inhibition, % at 3.7 µM;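 active means inhibition above the screen-wide mean plus 3 SD, cut at about 13% in these data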;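 further: signal is the Cy5 over europium emission ratio at 671 and 618 nm; 0% = plate median of compound wells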
MBD2 inh: inhibitors of MBD2 binding to methylated DNA, primary screen, biochemical, TR-FRET, DNA-binding domain, human; MBD2 binding to methylated oligonucleotide; Methyl-CpG-binding domain protein 2 (Homo sapiens), Q9UBB5; inhibition, % at 4.4 µM; hit rate 0.31% among 370,000; in the data active means inhibition above about 13%
ABHD5-PLIN5 inh: ABHD5-PLIN5 interaction inhibitors, primary screen, cell lysate, split luciferase complementation, luminescence. Perilipin-5 (Homo sapiens) + 1-acylglycerol-3-phosphate O-acyltransferase ABHD5 (Homo …. Split G. princeps luciferase complementation, 4 h. inhibition, % at 4 µM. hit rate 0.78% among 360,000;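 active means inhibition above the mean inhibition across every tested compound plus 3 SD, cut at about 22% in these data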;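 further: 0% = DMSO only wells and the 100% control is not disclosed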
rCAG binder: binders of r(CAG) RNA repeats, primary screen, biochemical, fluorescence. r(CAG) RNA repeat, TO-PRO-1 dye displacement fluorescence. inhibition, % at 3 µM. hit rate 1.3% among 370,000. AID 651821, 2012;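 active means inhibition above the plate cutoff, the mean of all test compounds on that plate plus 3 SD, cut at about 35% in these data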;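 further: 0% = DMSO alone and 100% = 100 µM mitoxantrone as full dye displacement; higher means more dye released from RNA so lower well fluorescence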
UHRF1 binding: UHRF1 methylated DNA binding inhibitors, primary screen, counter-screen for MBD2 inhibitor project, biochemical, TR-FRET, human UHRF1, single concentration; UHRF1 binding to methylated oligo; inhibition, % at 4.4 µM; hit rate 0.75% among 370,000; AID 687016, 2013; in the data active means inhibition above about 21%;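 further: UHRF1 SRA domain binding a hemimethylated CpG hairpin DNA probe; 0% = median of test compound wells and 100% = reference inhibitor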
rCAG binder conf: small molecules binding CAG repeat RNA – biochemical, fluorescence, confirmation; shares compounds with rCAG binder; r(CAG) RNA repeat, TO-PRO-1 dye displacement fluorescence; inhibition, % at 3 µM; hit rate 70% among 4,300; AID 652065, 2013;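 active means inhibition above a per-plate cutoff, the mean inhibition of sample wells plus 3 SD, cut at about 35% in these data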;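 further: loss of TO-PRO-1 fluorescence as compound displaces dye from 1x1 AA loop RNA; 0% = DMSO only wells and 100% = 100 µM mitoxantrone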
DNA CAG counter: displacement of TO-PRO-1 from CAG DNA duplex, counter-screen for rCAG RNA repeat binder project, biochemical, fluorescence, TO-PRO-1 dye, d(CAG) DNA oligo; shares compounds with rCAG binder; hit rate 94% among 4,300; d(CAG) DNA oligo TO-PRO-1 dye displacement; inhibition, % at 3 µM;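 active means inhibition above its plate's cutoff, the mean test-well inhibition plus 3 SD, cut at about 4.8% in these data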;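 further: 0% = DNA dye mix with DMSO and 100% = 100 µM mitoxantrone; hits displace the dye from DNA and so lower well fluorescence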
DNA CAG DR: inhibitors of DNA CAG/GTC TO-PRO-1 complex, dose response, counter-screen for rCAG RNA repeat binder project, biochemical, fluorescence, TO-PRO-1 dye | shares compounds with rCAG binder | DNA CAG/GTC duplex TO-PRO-1 dye displacement fluorescence | IC50, µM | hit rate 20% among 250; in the data active means IC50 below about 10 µM
Active calls of the source: *; i = inactive; · = no result shown. An excerpt weighted towards active compounds, which were near 4.1% of everything screened.

SMILES | PRMT1 FP inh | LEDGF integ inh | MBD2 inh | ABHD5-PLIN5 inh | rCAG binder | UHRF1 binding | rCAG binder conf | DNA CAG counter | others
CCCCN1C[C@@H](COCc2ccccc2)Oc2cccc(F)c2S1(=O)=O | -1 | 4 | 2 | · | 0 | -1 | · | ·
CCCNC(=O)N1CC[C@H]2[C@@H]1c1cc(-c3ccc(F)cc3)ccc1N(C)[C@H]2CO | 0 | -1 | -3 | · | 6 | -2 | · | ·
CC(=O)c1sc(N/N=C\c2c(O)ccc3ccccc23)nc1C | 0 | 1 | -7 | -12 | 52* | -7 | 60* | 29*
CSC1=NC(C)(C)C=C(/C=C/c2ccc(Cl)cc2Cl)N1 | 2 | -5 | -5 | 17 | 1 | -5 | · | ·
C[C@H](c1ccccc1)N1C[C@@H](COCc2ccccc2)Oc2cccc(Oc3ccc(F)cc3)c2S1(=O)=O | 4 | 0 | -7 | · | 8 | -1 | · | ·
COc1ccc(OC)c(NC2c3ncccc3C(=O)N2Cc2ccco2)c1 (configuration not stated) | 8 | -1 | 9 | 1 | 5 | 5 | · | ·
COc1ccc([C@@H]2CC=C(C(=O)O)[C@H](c3ccc(F)cc3)N2S(=O)(=O)c2ccccc2C)cc1 | 3 | 4 | 3 | 3 | 59* | 2 | 45* | 13*
CC(Oc1ccc2c(c1)oc(=O)c1ccccc12)C(=O)NC(Cc1c[nH]c2ccc(O)cc12)C(=O)O (configuration not stated) | 22* | 6 | 10 | -1 | 43* | 6 | 27 | 6.1*
O=C(NC(Cc1ccccc1)C(=O)O)/C(=C/c1ccco1)NC(=O)c1cccc([N+](=O)[O-])c1 (configuration not stated) | 7 | -1 | 11 | 0 | 4 | 21 | · | ·
CC(C)CCNC(=O)C1CCN(c2cncnc2)CC1 | 2 | -3 | -5 | · | 2 | 0 | · | ·
CN1/C(=C\C=O)C(C)(C)c2ccccc21 | -1 | 1 | -1 | -7 | -3 | 0 | · | ·
CCOc1ccc(NS(=O)(=O)c2ccc(Cl)c(N=Nc3c(O)[nH]c(=S)[nH]c3=O)c2)cc1Br | 8 | 2 | 0 | -5 | 93* | -1 | 93* | 66*
COc1cccc(C(=O)Nc2nnc(S(=O)(=O)Nc3cccc(C)c3)s2)c1 | -10 | 5 | -6 | -5 | 17 | -1 | · | ·
COC(=O)c1cc(S(=O)(=O)NCC2CCN(C(=O)C(=O)c3cccs3)CC2)cs1 | 1 | 4 | 7 | · | 4 | 3 | · | ·
O=C(O)c1ccccc1-n1ncc2c1/C(=C/c1ccc(Cl)cc1)CC2 | 14 | -1 | 5 | · | 38* | 5 | 34 | 11*
CCOC(=O)C1CCCN(C/C(O)=C(\C#N)c2nc(-c3ccc(Cl)cc3)cs2)C1 (configuration not stated) | -2 | -2 | -6 | 1 | 35* | -1 | 58* | 17*
Cc1ccc([C@H]2C(C(=O)O)=CC[C@@H](c3ccc(Cl)cc3)N2S(=O)(=O)c2ccc(C)cc2)cc1 | 2 | 0 | 0 | -24 | 80* | 1 | 80* | 47*
CCCOc1nccc2c1n(C)c(=O)n2C | -2 | 0 | -4 | · | -1 | -1 | · | ·
Cc1ccc(NC(=O)CN2C(=O)S/C(=C/c3ccc(O)c([N+](=O)[O-])c3)C2=O)cc1C | 2 | 0 | -2 | 4 | 94* | -2 | 80* | 46*
C#CCN1C(=O)[C@]2(OC[C@@H]3Cc4ccccc4[C@@H]3C=C2C)c2ccccc21 | -5 | 3 | -1 | · | 5 | 0 | · | ·
CC(=O)OC(C)C1C2=C(C(=O)CC1(C)O)C(=O)c1c(ccc(-c3ccc4c(c3O)C(=O)C3=C(C4=O)C(C(C)OC(C)=O)C(C)(O)CC3=O)c1O)C2=O (configuration not stated) | 10 | -3 | -2 | -10 | 59* | -2 | 67* | 34* | DNA CAG DR=8*
Cc1cc(C)cc(C(=O)OCCCN(C)C2CN(Cc3cn(Cc4ccccc4C(F)(F)F)nn3)S(=O)(=O)C2)c1 (configuration not stated) | 1 | 3 | 6 | · | 0 | 15 | · | ·
CC(C)(C)C(=O)Nc1ccc(C(=O)Nc2cc(NC(=O)c3ccc(NC(=O)C(C)(C)C)cc3)cc(C(=O)O)c2)cc1 | -5 | 6 | -5 | -3 | 44* | -1 | 67* | 30*
COc1ccc(C=NNC(=O)c2ccccc2NS(=O)(=O)c2cccs2)cc1O | -3 | 1 | -1 | 5 | 36* | -4 | 37* | 10*
Cc1ccc(S(=O)(=O)N2[C@@H](c3ccc(Cl)cc3)C(C(=O)O)=CC[C@H]2c2ccc(C(C)C)cc2)cc1 | 3 | 1 | 3 | -8 | 83* | -2 | 89* | 61*
SMILES | PRMT1 FP inh | LEDGF integ inh | MBD2 inh | ABHD5-PLIN5 inh | rCAG binder | UHRF1 binding | rCAG binder conf | DNA CAG counter | others
CN(C(=O)[C@@H]1CC=C[C@@H]2CCN(C3CCCCC3)C(=O)[C@@H]21)c1ccccc1 | -5 | 1 | -1 | · | · | -3 | · | ·
CCCC(=O)N1CCC[C@]2(CC[C@@H](CCC(C)=O)O2)C1 | -2 | -3 | 0 | · | 3 | 1 | · | ·
O=C(Nc1ccc(Cl)cc1)C1CCCN1S(=O)(=O)c1cccc2cccnc12 (configuration not stated) | -7 | 1 | 0 | · | 3 | 1 | · | ·
CCN(CC)c1ccc(C(=O)OCc2cc(=O)oc3cc(O)ccc23)cc1 | -1 | 0 | -3 | 0 | 36* | 0 | 43* | 19*
O=C(CS(=O)(=O)Cc1ccccc1)Nc1nc2c(s1)CCCC2 | 1 | -1 | -1 | -4 | 1 | -2 | · | ·
Cc1ccc(O)c(Cc2cc(C)cc(Cc3cc(C)ccc3O)c2O)c1 | 3 | -2 | 6 | -15 | 40* | 1 | 39* | 11*
COC(=O)[C@@H](Cc1ccccc1)NC(=O)[C@H]1O[C@@H](n2cnc3c(=O)[nH]c(N)nc32)[C@H](O)[C@@H]1O | -2 | 3 | 3 | · | 2 | -1 | · | ·
CC(=O)c1ccc(NS(=O)(=O)c2cccc(C(=O)Nc3ccccc3C(=O)O)c2)cc1 | -2 | 2 | 0 | -7 | 49* | -2 | 29 | 6.4*
